Data: paper PMC12136788
The full ranking holds about 24,000 sequences; the median of “enrichment r” is about 0.99, and the highest 2% start at about 3.7. For the sample, the highest values were picked, then their nearest neighbours and some sequences at random.

B1: 32462045_32462714_1507_3pUTR_ENSMUSG00000027668_ENSMUST00000091257|mouse|control|control (ssRNA)
RNA: GGGAGUUCUACAGUCCGACGAUCACUCUUAUACACUUUCAGUACACUGGGGGUAGGAUGAAACUCAGAACAAAACUCAUCAACCAAAACAGAUAGUCGACAAAUUUCAUCUGUCAUUGCACAAGAAACCUUGUUUGCCACCUCCAACAGAGGAUUGAGCAUCA
B2: 7395510_7396407_2237_ncRNA_ENSMUSG00000031153_ENSMUST00000132456|mouse|control|control (ssRNA)
RNA: GGGAGUUCUACAGUCCGACGAUCAUGUUCUGCAGCUUCUUGUUCAUUUCUCGAAGGUUCUCAUCGCCUGGCUUCACUAGGUCUCUCAGGACACUGCCCAGCCCACUUCGGUCUGUGUGGCCUGCUGCCACAGACACAUCAAUCCAACAGAGGAUUGAGCAUCA
B3: chr9:14812383:14812384:-_ENSMUSG00000031934_ENSMUST00000164273|mus_mus|mus_mus_mus_hu_True|28_28 (ssRNA)
RNA: GGGAGUUCUACAGUCCGACGAUCAUAGCCCAGGUAGAUACACGCUAACAGUAUAAUGAUGAGUGUCAGCAGGCGGCAGCUAAUGUACUUGAUGAUUAAAUUAUUAGAGUUCUUUUUUGUCUUCAAGUACUGCUCCACAAUUGGCAACAGAGGAUUGAGCAUCA
B4: chr5:144471560:144471561:-_ENSMUSG00000051306_ENSMUST00000053287|mus_hu|FALSE|FALSE (ssRNA)
RNA: GGGAGUUCUACAGUCCGACGAUCGAGACUCCAGUAUCAGUGAAGACAAGAGACGCUGUAUCAAAAAGUGUUGUGUAAUAGAAACAUACUGUCGGCUUUACAAAUCAUGUCUGGGUUAUACAUUCAUAAUGUAAAUACUCAUCACAACAGAGGAUUGAGCAUCA
B5: chr11:54532911:54532912:-_ENSMUSG00000052298_ENSMUST00000064104|mus_hu|FALSE|FALSE (ssRNA)
RNA: GGGAGUUCUACAGUCCGACGAUCGGGUCGGCAGUGAAAAGAAAAAUGUUUAAAAUAGAAAAAAAAAACUGCAAAAUGGUGUUAGCAUUCACAAAAAAGAUCAUGCGAAGAUCAGAUCCAUACUGAUUAAACAUUGAAAAUUCACAACAGAGGAUUGAGCAUCA
B6: chr13:51246309:51246310:+_ENSMUSG00000021395_ENSMUST00000095797|mus_hu|FALSE|FALSE (ssRNA)
RNA: GGGAGUUCUACAGUCCGACGAUCCCCACAGUGAAGCACGAGGGACAGAGCGACUGCAGCUGUGGACAGAAAACUGAGGUACUGUGUUUACAUGGUGAGUGGUCGUUACCAUCCAACAGCACAAGGCACAAAAAAUGGGCAUCACAACAGAGGAUUGAGCAUCA
B7: chr7:140404665:140404666:+_ENSG00000090266_ENST00000247866|hu_hu|hu_hu_hu_mus_False|18_38 (ssRNA)
RNA: GGGAGUUCUACAGUCCGACGAUCUGCUCCUACUCGUCCAGAGAGUUUACAGUGUCAGUCCUCGUCAUCAGGAGGGAUUCCCAGUUCUUCAUCUGUCCACUGGGAAGGAUCUGGAUACGGAAAGUGACCCAGCACAGCAUCCGACAACAGAGGAUUGAGCAUCA
B8: chr6:89793807:89793808:+_ENSG00000146278_ENST00000336032|hu_mus|FALSE|FALSE (ssRNA)
RNA: GGGAGUUCUACAGUCCGACGAUCACUUCCCAUCCAGUGACUCGGAGGCUUUGGGAGGACACUAGGGGAAGGUGGGUCACUGAACUUUGCUCCGGCGUAAUUUUCCUUUUGGCUCACUUCUGUUAGAAAUGCUGAUUUCUUCAACAACAGAGGAUUGAGCAUCA
B9: chr9:104153060:104153061:-_ENSG00000136897_ENST00000374865|hu_mus|FALSE|FALSE (ssRNA)
RNA: GGGAGUUCUACAGUCCGACGAUCAUGAGAUUCCAAGCGACUCUGGAGAUCACUGGGCGGUGUGUAUGCUCGGCUUCGUAAGGGUGGACACACCAAAACAGGUUCUUUUUUCACUUCUUCCACUGUCUCUGCCACAACUGGCUCCAACAGAGGAUUGAGCAUCA
B10: chr19:37005844:37005845:-_ENSG00000254004_ENST00000523638|hu_mus|FALSE|FALSE (ssRNA)
RNA: GGGAGUUCUACAGUCCGACGAUCGGGAGUUUUCUUAGAUUCACUGGGUCUCUCUUCGGUAUGUUGUUUCUGAUGAGAAAGGAAGUUUCCUCUCUGGCUGAAGGCCUUCCCACAUUCCCCACACUUGUAGGACUCCCUCCUUGGCAACAGAGGAUUGAGCAUCA
B11: 118238769_118243032_844_CDS_ENSMUSG00000005102_ENSMUST00000005233|mouse|control|control (ssRNA)
RNA: GGGAGUUCUACAGUCCGACGAUCAGAGAAAUGGAGGAUGUCACACGAGCCAGGAGAGGGUUCACCACUACACACAGAAUACUGACGUUCUCGCCUGGACCUUCCUGAGGAGUAUGUCCGGGCUUUACCAUUUCCUACAAAGUCCAACAGAGGAUUGAGCAUCA
B12: chr1:150192712:150192713:-_ENSG00000143401_ENST00000314136|hu_hu|FALSE|FALSE (ssRNA)
RNA: GGGAGUUCUACAGUCCGACGAUCGCACCAUACUACACCUGUGUAAAAGUGAUCAUGUUUUAAUUAUGGGCUAAAAAUGACUAAUACAGUAAGCUUGAAUUUAAAAAAUUAAGUCUAAAUAAAUUGCUAGGGAAUUCCACAAUGCAACAGAGGAUUGAGCAUCA
B13: chr16:11966626:11966627:-_ENSG00000103342_ENST00000563468|hu_hu|FALSE|FALSE (ssRNA)
RNA: GGGAGUUCUACAGUCCGACGAUCUUGUAACAUGUGCACACACACUCGCACACUCAGAAUGAUCUGCCUGGGGGAAAAAUACUAAAUAUGCCUAAGGGGAAAAUGAAAAAUAAAAAAAUUCCUGUAGGUUUUCAUUAUUGUAGGCAACAGAGGAUUGAGCAUCA
B14: chr12:72179577:72179578:+_ENSG00000080371_ENST00000261263|hu_mus|motif|central (ssRNA)
RNA: GGGAGUUCUACAGUCCGACGAUCGUUUAGCACUUAAGGUCUCUGCAGUGUUAUAAACGUAAUUGAAAAUACUGUUAAUUCGGUAACUCCAUUGGUAAAAUGAUGUGACUUGGAAUAUGGCAGUCUUCAUGUUGAGGGCAAUGACAACAGAGGAUUGAGCAUCA
B15: chr16:94690093:94690094:+_ENSMUSG00000040785_ENSMUST00000117648|mus_hu|mus_mus_mus_hu_True|18_68 (ssRNA)
RNA: GGGAGUUCUACAGUCCGACGAUCGGGCUGGGAUGACGGACACACAGCCUCGAUUCCAGGGGGAAAAAAAAAUAGCCGAUACUAAUUAAAAAGUGUUAAUGAUUUUUGAAAAUCAGAUGUAGAUUAAAAAAGAUGAAAAGCAAACAACAGAGGAUUGAGCAUCA

Biological target: T1, UNK ZnF1-3 (human, UniProt Q9C0B0 31-174)
T1 sequence: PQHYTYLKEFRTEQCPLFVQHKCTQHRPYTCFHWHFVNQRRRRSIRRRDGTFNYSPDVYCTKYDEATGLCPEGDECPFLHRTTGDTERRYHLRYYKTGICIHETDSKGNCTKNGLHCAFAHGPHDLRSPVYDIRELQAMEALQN
Assay: nsRBNS (natural sequence RNA bind-n-seq); RBNS binding buffer (assumed for nsRBNS): 25 mM Tris pH 7.5, 150 mM KCl, 3 mM MgCl2, 0.01% Triton X-100, 500 ug/ml BSA, 20 U/ml SUPERase-In, 4 C; UNK is unkempt and MSI1 is Musashi-1; names of the RNAs are library labels; protein concentration not given here; high values mean tight binding

Binder	binding signal [enrichment R]
B1	1.52
B2	0.526
B3	1.74
B4	1.01
B5	4.5
B6	1.39
B7	1.45
B8	0.744
B9	0.821
B10	0.845
B11	1.63
B12	5.25
B13	3.28
B14	0.946
B15	3.66
